These results are taken from paper PMC12136788.

Where a chain is given by its changes, count along the chain named. In all, about 5,800 sequences were measured (“enrichment r”: median about 0.54, highest 2% from about 16 on). The list comes from a sample in which the highest values are over-represented; it also holds similar and randomly drawn sequences.

B1: chr3:44647099:44647200:+|3pUTR|ENSG00000186448|msi1|total|mutant (ssRNA)
RNA: GGGAGUUCUACAGUCCGACGAUCAUUUGUAUGUAAACUACAUAAAGAACUUUCCAAAUUUAACAGUAAUAAGUAAAUACAAUCCGAAAAUAAGCAAAAGACAGACAUUUCACUGAAGUACCGACCGCAAAUAAGCAAAUGAAACAACAGAGGAUUGAGCAUCA
B2: ENSG00000067715:stop:overlap|stop_codon|ENSG00000067715|stop_codon|NA|stop_codon (ssRNA)
RNA: GGGAGUUCUACAGUCCGACGAUCAGGAGAAGUUUAUGAAUGAGUUGCAUAAAAUUCCAUUUCAAAGGAAAGAGAGUACCAAUUAGACAAGGGAAGAAGAUGAGAGACUGCCUGAACAGCAUCACUUUUGUAAACUGAGAGUUCCAACAGAGGAUUGAGCAUCA
B3: chr3:44647099:44647200:+|3pUTR|ENSG00000186448|msi1|FALSE|unique (ssRNA)
RNA: B1 RNA with C83U, C84A, C120U, C121A, C124U, C125A
B4: chr19:34227675:34227687:+|3pUTR|ENSG00000257103|msi1_unk|total|mutant (ssRNA)
RNA: GGGAGUUCUACAGUCCGACGAUCUUAAAACAUGAGCAUUAAAUAUAUUUGGAACCGCAGAAGGUUAAGUAAUUUCUUAUGUACCGUUAAACUAAAGCAGUACUUCAGUGGGACUUAACAAGUAUUUUUUCAUCACUGAAAGGUCAACAGAGGAUUGAGCAUCA
B5: chrX:41141081:41141111:+|CDS|ENSG00000124486|msi1_unk|total|mutant (ssRNA)
RNA: GGGAGUUCUACAGUCCGACGAUCCACUCUUCAUACAGUGAAAAAGUACUUUCUUCCAAUAACCGAAAUGGUUCCACAGUUUUCCGAAAACUUAACUGAUGAAGAACUGAAAAAAGAAGCAAAGAAUGAAGCCAAAAAUGAUGCCAACAGAGGAUUGAGCAUCA
B6: chr8:30843048:30843149:-|CDS|ENSG00000133863|unk|FALSE|unique (ssRNA)
RNA: GGGAGUUCUACAGUCCGACGAUCGGAUACUAUAAUUGCUUCCAGAAAGUCAGAUCAUCCAAUAAACGAAGCAACAAUUAGCAUAGAAAAUUCUAAAUUUAACAGUAAUUUGCUUGCACACCCAGAUAUUUGUUGUAUUAGUGACAACAGAGGAUUGAGCAUCA
B7: chr11:85958428:85958534:-|3pUTR|ENSG00000073921|unk|FALSE|unique (ssRNA)
RNA: GGGAGUUCUACAGUCCGACGAUCAGAAACAAUAACUGAAAUUAACUUUUCUUUUUUUAAAAAAAAUUAUAUUCAGUUUGCAGUAGACAUUCCUUAAGUAUUUGUAUUUAUUUAUGAUUAUCAAUUUUACAUAACAUUAAUAUUCAACAGAGGAUUGAGCAUCA
B8: chr12:125025615:125025697:+|3pUTR|ENSG00000184992|msi1_unk|FALSE|overlapping (ssRNA)
RNA: GGGAGUUCUACAGUCCGACGAUCGGACACAUUCCCAGAAGAGCGGAAAGAUCAUUGACGUGGAACUACACACGAAGUGUAAUUAGUGGGGGAAAAAAUAUUUUUUAAACAAAGGAUAUAACCAUAUUUAGUUGUACAGUAAGACAACAGAGGAUUGAGCAUCA
B9: chr8:30843048:30843149:-|CDS|ENSG00000133863|unk|total|mutant (ssRNA)
RNA: B6 RNA with U78C, A79C, U83C, A84C, U138C, A139C
B10: chr11:214995:215097:+|3pUTR|ENSG00000177963|unk|total|mutant (ssRNA)
RNA: GGGAGUUCUACAGUCCGACGAUCCCUCCUUCCUACUGGUUCCGACUACACUUACAACAAGGAAAAUGCCCCUCGUGUGACCACCGAUUGAGAUUUAUACCACAUACCACACACCGCCACAGAAACAUCAUCUUGAAAUAAAGACAACAGAGGAUUGAGCAUCA
B11: chr5:157162449:157163658:-|CDS|ENSG00000170613|control|control|control (ssRNA)
RNA: GGGAGUUCUACAGUCCGACGAUCGGUCACAUCACAUGACAGAGAGGUAGAUAUCGUGGCUAAGAUGGUGGAGAAGCAAAACAUAGAGGCCAAAGUGGAGAAAGCCCAGGGUGGCCAGGAGCUGGAGAUGAUCAGUGGCACUAUCAACAGAGGAUUGAGCAUCA
B12: chr1:234405902:234406099:-|CDS|ENSG00000059588|control|control|control (ssRNA)
RNA: GGGAGUUCUACAGUCCGACGAUCCCUUAUAGUUGUGCUGCAGUGGUGUUUCAAUCACAAUUUUAGUGUUCGACUGUAUGCUUUAGUUGCUCUUAAGAAACUCUGGACUGUGUGUAAAGUGUUAAGUGUUGAAGAAUUUGAUGCCAACAGAGGAUUGAGCAUCA
B13: chr6:136278143:136278257:-|CDS|ENSG00000029363|unk|total|mutant (ssRNA)
RNA: GGGAGUUCUACAGUCCGACGAUCACAUCCGGUGAUAUUUGGCCUGGCCUUUCAGCUUAUGAUAACCGUCCCCGAUCACCCCACCGUCCUUCACCUAUUGCUACACCACCCCGUCAGAGUUCAUCUUGCUCUGAUGCUCCCAUGCAACAGAGGAUUGAGCAUCA
B14: chr1:15430058:15430159:+|3pUTR|ENSG00000142634|msi1|FALSE|unique (ssRNA)
RNA: GGGAGUUCUACAGUCCGACGAUCCCUGGAAGCUACGCGGACUUGCAGAGGUUUUAUUUUUUGGCCUUAGAAUCUGCAGAAAUUAGGAGGCACCGAGCCCAGCGCAGCAGCCUCGGACCCGGAUUGCGUUUGCCUUAGCGGAUACAACAGAGGAUUGAGCAUCA
B15: ENSG00000070961:be:win_4001|3pUTR|ENSG00000070961|bound_else_gene|NA|bound_elsewhere_windowed (ssRNA)
RNA: GGGAGUUCUACAGUCCGACGAUCAGUAAAACUGGGCAAGACAAAGAGCCCUGGAUCGUUGAAUUGAUAGUUUAAUUUCUGCUGUUGGCUGUUAAUAAUUUGGAUUAUUUAUGUUUAUAAAUGAUACAGAUCUGUUUACAAGGUCAACAGAGGAUUGAGCAUCA
B16: ENSG00000005810:stop:overlap|stop_codon|ENSG00000005810|stop_codon|NA|stop_codon (ssRNA)
RNA: GGGAGUUCUACAGUCCGACGAUCCACCCACUGGGGAAGAGUUUGCUCUGGGAUGUGGAGUGUGCAGAAAUGCCCACACUUUUUAGAACACGCAGAUCCUUUGUCUACAGAGAGAAAAAUUGCCUUCAUCCCCCAAGAGGAUGCCAACAGAGGAUUGAGCAUCA
B17: chr2:105361111:105361195:-|3pUTR|ENSG00000115641|msi1_unk|total|mutant (ssRNA)
RNA: GGGAGUUCUACAGUCCGACGAUCCUUUCUCACCCAGGCAAUCUUGCCUUCUGGUUUCUUCCAGCCACAUUGAGACUUUCUUCCCGUGCUUUUCAGUGAUACUCACGUUUGCUUAAACCCUUCCGUGCUUUGUGACCGUUCAGUCAACAGAGGAUUGAGCAUCA
B18: ENSG00000071054:stop:overlap|stop_codon|ENSG00000071054|stop_codon|NA|stop_codon (ssRNA)
RNA: GGGAGUUCUACAGUCCGACGAUCCUGGUGGCAGCAGUCAGGUUUAUUUCAUGACCUUAGGCAGGACUUCUCUUCUGAGCUGGUAGAAGCAGUGUGAUCCAGGGAUUACUGGCCUCCAGAGUCUUCAAGAUCCUGAGAACUUGGCAACAGAGGAUUGAGCAUCA
B19: chr10:62094764:62094865:+|3pUTR|ENSG00000150347|msi1|FALSE|unique (ssRNA)
RNA: GGGAGUUCUACAGUCCGACGAUCGAUGAACUCCCCAACCCACUGUGCCCCUCCCGCAACACUACCAGUAGACUUUAGAACCAUAGUUAACUAAGUCUUUUACCUCUGAGAUACUUAAUUCUGGGAAAAUUGGUGACAAUUUUCCAACAGAGGAUUGAGCAUCA
B20: ENSG00000198589:be:win_9701|3pUTR|ENSG00000198589|bound_else_gene|NA|bound_elsewhere_windowed (ssRNA)
RNA: GGGAGUUCUACAGUCCGACGAUCCAAGGAUUUGGAAUGAACAAUUCAGUUUGACAGAAAAAGCUGAAUAAAAUGGCAUCUGUAAUUGAAUUGUUGGAAAUGCCUUUUUUGCUCCUAAAUUUUAAACAUCAUUAAUAAAAUAAUCAACAGAGGAUUGAGCAUCA
B21: chr5:136976780:136976881:-|3pUTR|ENSG00000152377|msi1|total|mutant (ssRNA)
RNA: GGGAGUUCUACAGUCCGACGAUCCUUAAAUCCGCAUGUUCCAAUCCAGUCGGCAUUGCCUGAAUACAGCCGCAUCAUACCUACCGUUGGUCUCCGAUAAGAAAUGAACUACUUGAUACCGCAAAGUCCUUUGGCUUCGUAAAUCAACAGAGGAUUGAGCAUCA
B22: chr8:9779869:9779970:+|3pUTR|ENSG00000173273|msi1|FALSE|unique (ssRNA)
RNA: GGGAGUUCUACAGUCCGACGAUCGGAAUUUCUAGCUUUUCAAGCAGCAUAAGUAGAAUCAACAUUAGGAUGUUUUCAUGAAAUAGCAUCCUUAUACUUCUUUGAGCUUGAUGUUAGUGGCUAGACUGAUUUCCCUUUGCUCUCCAACAGAGGAUUGAGCAUCA
B23: chrX:85861749:85861850:-|3pUTR|ENSG00000188419|msi1|total|mutant (ssRNA)
RNA: GGGAGUUCUACAGUCCGACGAUCCUAAUUUAAAAUUUCAGAAAAUGCUAUUAAAGAAUUUUGAUUCAAGUAUUUAAACUGUUCCGUUAUGCAUGCUUCUUAUUAACCGAAAAUGAUAAUACCAUUCCGUUCCGUGAUCAGUAUCAACAGAGGAUUGAGCAUCA
B24: chr5:136976780:136976881:-|3pUTR|ENSG00000152377|msi1|FALSE|unique (ssRNA)
RNA: B21 RNA with C31U, C32A, C69U, C70A, C83U, C84A, C93U, C94A, C118U, C119A
B25: chr11:62152232:62152344:+|3pUTR|ENSG00000149503|unk|FALSE|unique (ssRNA)
RNA: GGGAGUUCUACAGUCCGACGAUCUGCUCUGUAAAUAGUUGUUUUAAUUUAGCUGAAUGUUAGCAUUUUAGUCUUUGGCAUUUUAGCGUUUGGGAGGUAGAUUAAUAAAGUAUAUUCCUUCAAGCCUGCUGUUGAUACCAUGAACAACAGAGGAUUGAGCAUCA
B26: chrX:85861749:85861850:-|3pUTR|ENSG00000188419|msi1|FALSE|unique (ssRNA)
RNA: B23 RNA with C83U, C84A, C126U, C127A, C131U, C132A
B27: ENSG00000013293:stop:overlap|stop_codon|ENSG00000013293|stop_codon|NA|stop_codon (ssRNA)
RNA: GGGAGUUCUACAGUCCGACGAUCAACACAAACAGAACUCAGAGGCCCUGAUUGCAAAUGAUGAGUUAGAUUACUCUCCAGAGUAGGAGAAACACACAAGUGGGUAGAAAUGGUGAUGACUGAUUUUCAGUAACUUAACCUGUGCAACAGAGGAUUGAGCAUCA
B28: chr11:62152232:62152344:+|3pUTR|ENSG00000149503|unk|total|mutant (ssRNA)
RNA: GGGAGUUCUACAGUCCGACGAUCUGCUCUGUAAACCGUUGUUUUAAUUCCGCUGAAUGUCCGCAUUUCCGUCUUUGGCAUUUCCGCGUUUGGGAGGCCGAUUAAUAAAGUAUAUUCCUUCAAGCCUGCUGUUGAUACCAUGAACAACAGAGGAUUGAGCAUCA
B29: ENSG00000070961:be:win_4401|3pUTR|ENSG00000070961|bound_else_gene|NA|bound_elsewhere_windowed (ssRNA)
RNA: GGGAGUUCUACAGUCCGACGAUCGUUAUGACAUCUGUCCUAAUUAGUUUCUUAAAUACAUUUACUACUUAAUGGUUUUGAAGCAACUGUUUAAUUUUUAAAAUUUUUGAAAACUUGCUAAUAACCUUUUGUUCAGAAUUUAGUCAACAGAGGAUUGAGCAUCA

MSI1 full-length, sequence (Q61474 whole entry): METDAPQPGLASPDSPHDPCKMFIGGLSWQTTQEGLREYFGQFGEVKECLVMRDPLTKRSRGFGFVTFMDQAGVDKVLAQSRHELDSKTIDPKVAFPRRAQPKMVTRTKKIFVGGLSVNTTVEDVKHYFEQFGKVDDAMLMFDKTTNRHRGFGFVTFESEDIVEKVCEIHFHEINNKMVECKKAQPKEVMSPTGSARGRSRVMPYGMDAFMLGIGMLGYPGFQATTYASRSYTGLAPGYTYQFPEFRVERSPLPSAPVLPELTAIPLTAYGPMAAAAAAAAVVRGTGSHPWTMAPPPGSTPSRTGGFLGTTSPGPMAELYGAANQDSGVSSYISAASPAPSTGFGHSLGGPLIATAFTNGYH

This test concerns the target MSI1 full-length (mouse, UniProt Q61474 1-362). Put plainly: nsRBNS (natural sequence RNA bind-n-seq); RBNS binding buffer (assumed for nsRBNS): 25 mM Tris pH 7.5, 150 mM KCl, 3 mM MgCl2, 0.01% Triton X-100, 500 ug/ml BSA, 20 U/ml SUPERase-In, 4 C; UNK is unkempt and MSI1 is Musashi-1; names of the RNAs are library labels; protein concentration not given here; high values mean tight binding.
For B1, the binding signal was 19.7 enrichment R.

Take B2: the binding signal is 0.457 enrichment R.

With B3, the binding signal was found to be 129 enrichment R. The molecule B4 showed a binding signal of 1.31 enrichment R. B5 showed a binding signal of 0.267 enrichment R. B6 displayed a binding signal of 29.7 enrichment R. For B7, the binding signal is 4.67 enrichment R. Regarding B8, the binding signal was 3.62 enrichment R. The figure for B9 is 1.28 enrichment R; for B10 it is 0.839 enrichment R. Then B11, with 0.709 enrichment R; and B12, with 0.964 enrichment R; and B13, with 0.739 enrichment R. The figure for B14 is 0.989 enrichment R. Regarding B15, the binding signal worked out at 0.47 enrichment R. Then B16, with 0.439 enrichment R; and B17, with 0.426 enrichment R; and B18, with 0.605 enrichment R. The figure for B19 is 12.5 enrichment R; for B20 it is 0.605 enrichment R; for B21 it is 0.478 enrichment R. Then B22, with 0.275 enrichment R. In turn, B23 displayed a binding signal of 0.789 enrichment R. Then B24, with 71.2 enrichment R; and B25, with 70 enrichment R. As for B26, the binding signal turned out to be 54.6 enrichment R. Consider B27, for which the binding signal came out at 18.5 enrichment R. Then B28, with 0.406 enrichment R; and B29, with 3.8 enrichment R.
